This passage reports outcome and Potency results from PubChem BioAssay (Tox21).

Structures are written as SMILES. “And” between values parts separate entries of the source, which are not always exact repeats. Equal entries are not always repeated. Results filed as inconclusive are left out. Some compounds were tested as several samples or in several runs, with calls that do not always agree. The source made the active and inactive calls. Unless noted, calls follow the shape of the dose curve; as a rule, active = well fitted curve in the direction sought with a large enough effect in the repeat runs; inconclusive = weak or mixed curves; inactive = no such curve, though single readings can be large; an effect the other way counts as inactive or inconclusive.

Test [1] is described as follows: qHTS assay to test for compound auto fluorescence at 535 nm (green) in HEK293 cells (AID 720680). In general terms: In qHTS, concentration-response curves come from the screen itself.
Test [2] is described as follows: qHTS assay to test for compound auto fluorescence at 460 nm (blue) in HEK293 cell free culture (AID 720681). A digest of the protocol:
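Blue fluorescence (Ex 405/Em 460 nm, triamterene-equivalent) was read immediately after pin transfer of compound or DMSO into medium (DMEM, 10% FBS) without cells.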

Test [3] can be described thus: qHTS assay to test for compound auto fluorescence at 535 nm (green) in HEK293 cell free culture (AID 720682). In a few lines:
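Read-out: 485/535 nm fluorescence intensity, calibrated against fluorescein. Medium only (DMEM + 10% FBS, no cells); test compound or DMSO vehicle added by pintool before plate reading.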

Test [4] is described as follows: qHTS assay to test for compound auto fluorescence at 590 nm (red) in HEK293 cell free culture (AID 720683). A digest of the protocol: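 Red-channel autofluorescence of compounds in culture medium (DMEM, 10% FBS), no cells, measured at 540/590 nm. Rose Bengal sodium is the reference fluorophore for equivalence.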
A short description of test [5]: qHTS assay to test for compound auto fluorescence at 590 nm (red) in HepG2 cell free culture (AID 720684). In a few lines: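 Plate contents were MEM with 10% FBS plus test compound or DMSO, no cells. Fluorescence was recorded with 540 nm excitation and 590 nm emission.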
Test [6] is described as follows: qHTS assay to test for compound auto fluorescence at 460 nm (blue) in HepG2 cell free culture (AID 720685). In a few lines:
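Compound (23 nL) or DMSO pinned into cell-free MEM with 10% FBS; blue fluorescence read at 405/460 nm excitation/emission, expressed as auto-fluorescence equivalency to triamterene.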

Test [7] can be described thus: qHTS assay to test for compound auto fluorescence at 535 nm (green) in HepG2 cell free culture (AID 720686).
Test [8] can be described thus: qHTS assay to test for compound auto fluorescence at 460 nm (blue) in HepG2 cells (AID 720687). In a few lines:
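Blue-channel autofluorescence (Ex/Em 405/460 nm, triamterene-equivalent) was measured after 1 hr compound exposure at 37 C, 5% CO2. Cells were HepG2, plated overnight at 37 C in MEM plus 10% FBS.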

Test [9] addresses Glucocorticoid receptor (Homo sapiens) (UniProt P04150). The experiment in a line: qHTS assay to identify small molecule agonists of the glucocorticoid receptor (GR) signaling pathway (AID 720691; active = well fitted activation curve with a large enough effect in the signal ratio in the repeat runs, not every such curve was filed as active; the % refers to the signal ratio; also: potency is read from the fitted curve at half-maximal effect). A digest of the protocol: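 GR-bla HeLa cells carrying a GRE-driven beta-lactamase reporter, exposed to compounds for 18 h at 37 C. Reporter activation read as fluorescence after 2 h with LiveBLAzer B/G FRET substrate at room temperature.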

Test [10] can be described thus: qHTS assay to identify small molecule antagonists of the glucocorticoid receptor (GR) signaling pathway - cell viability counter screen (AID 720693). Also: nearly all actives have a fitted effect of over 55% in size.
The nature of test [11]: qHTS assay for identifying genotoxic compounds that show differential cytotoxicity against isogenic chicken DT40 cell lines with known DNA damage response pathways - wild type cell line (AID 743012). Also: nearly all actives have a fitted effect of over 60% in size. Also: potency is read from the fitted curve at half-maximal effect. In a few lines: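 Wild-type DT40 cells (300/well) exposed to compounds for 40 hours at 37 C/5% CO2. Viability read by CellTiter-Glo luminescence after 30 min at room temperature.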

A short description of test [12]: qHTS assay for identifying genotoxic compounds that show differential cytotoxicity against isogenic chicken DT40 cell lines with known DNA damage response pathways - Rev3 mutant cell line (AID 743014). Also: nearly all actives have a fitted effect of over 55% in size.
A short description of test [13]: qHTS assay for identifying genotoxic compounds that show differential cytotoxicity against isogenic chicken DT40 cell lines with known DNA damage response pathways - Rad54/Ku70 mutant cell line (AID 743015). Also: nearly all actives have a fitted effect of over 60% in size.
Test [14] can be described thus: qHTS assay to identify small molecule antagonists of the androgen receptor (AR) signaling pathway - cell viability counter screen (AID 743033; also: nearly all actives have a fitted effect of over 45% in size; also: potency is read from the fitted curve at half-maximal effect).
The nature of test [15]: qHTS assay to identify small molecule antagonists of the androgen receptor (AR) signaling pathway using the MDA cell line - cell viability counter screen (AID 743041; also: nearly all actives have a fitted effect of over 45% in size). A digest of the protocol: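 R1881-driven MDA-kb2 AR-luc cells, 3,000/well, were dosed with library compounds for 16 h; cell health came from CellTiter-Fluor fluorescence in the reporter wells.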
The target of test [16] is Glucocorticoid receptor (Homo sapiens) (UniProt P04150). The experiment in a line: qHTS assay to identify small molecule antagonists of the glucocorticoid receptor (GR) signaling pathway (AID 720692; active = well fitted inhibition curve with a large enough effect in the signal ratio in the repeat runs, not every such curve was filed as active; the % refers to the signal ratio; also: potency is read from the fitted curve at half-maximal effect). A digest of the protocol:
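GR-bla HeLa cells carrying a GRE-driven beta-lactamase reporter received compound after 4 h plating, then dexamethasone (5 nM final). After 18 h at 37C, the FRET substrate was loaded for 2 h at room temperature and fluorescence read.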

Test [17] addresses Androgen receptor (Homo sapiens) (UniProt P10275). Kind of test: qHTS assay to identify small molecule antagonists of the androgen receptor (AR) signaling pathway (AID 743035; active = well fitted inhibition curve with a large enough effect in the signal ratio in the repeat runs, not every such curve was filed as active; the % refers to the signal ratio). A digest of the protocol: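 HEK293 cells stably carrying UAS-beta-lactamase reporter, 2,000/well, given compounds plus R1881 agonist and incubated 16 h at 37C. LiveBLAzer B/G FRET substrate then added for 2 h at room temperature before fluorescence reading.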

Test [18] shares this target. The experiment in a line: qHTS assay to identify small molecule agonists of the androgen receptor (AR) signaling pathway (AID 743036; active = well fitted activation curve with a large enough effect in the signal ratio in the repeat runs, with a control signal flat, not every such curve was filed as active; the % refers to the signal ratio). In a few lines:
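HEK293 cells stably carrying a UAS-driven beta-lactamase reporter (GeneBLAzer AR-UAS-bla-GripTite) were plated at 2,000 cells/well, rested 4 h at 37C, then exposed to compounds in DMSO for 16 h. LiveBLAzer B/G FRET substrate was added for 2 h at room temperature; fluorescence read.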

Test [19] has the same target. Kind of test: qHTS assay to identify small molecule agonists of the androgen receptor (AR) signaling pathway using the MDA cell line (AID 743040; also: nearly all actives have a fitted effect of over 20% in size). In a few lines: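 After a 5 h incubation at 37C and 0% CO2, MDA-kb2 reporter cells were dosed with compounds in DMSO and kept 16 h under the same conditions. Luciferase activity was then read as luminescence with ONE-Glo.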

The target is the same in test [20]. Kind of test: qHTS assay to identify small molecule antagonists of the androgen receptor (AR) signaling pathway using the MDA cell line (AID 743042; also: nearly all actives have a fitted effect of over 55% in size). In a few lines: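 Antagonist mode: compounds plus R1881 agonist added to MDA-kb2 AR-luc cells, incubated 16 h at 37C. Luciferase reporter luminescence quantified, with multiplexed CellTiter-Fluor readout for cell viability.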

Glucocorticoid receptor (Homo sapiens), sequence (P04150 whole entry, looked up): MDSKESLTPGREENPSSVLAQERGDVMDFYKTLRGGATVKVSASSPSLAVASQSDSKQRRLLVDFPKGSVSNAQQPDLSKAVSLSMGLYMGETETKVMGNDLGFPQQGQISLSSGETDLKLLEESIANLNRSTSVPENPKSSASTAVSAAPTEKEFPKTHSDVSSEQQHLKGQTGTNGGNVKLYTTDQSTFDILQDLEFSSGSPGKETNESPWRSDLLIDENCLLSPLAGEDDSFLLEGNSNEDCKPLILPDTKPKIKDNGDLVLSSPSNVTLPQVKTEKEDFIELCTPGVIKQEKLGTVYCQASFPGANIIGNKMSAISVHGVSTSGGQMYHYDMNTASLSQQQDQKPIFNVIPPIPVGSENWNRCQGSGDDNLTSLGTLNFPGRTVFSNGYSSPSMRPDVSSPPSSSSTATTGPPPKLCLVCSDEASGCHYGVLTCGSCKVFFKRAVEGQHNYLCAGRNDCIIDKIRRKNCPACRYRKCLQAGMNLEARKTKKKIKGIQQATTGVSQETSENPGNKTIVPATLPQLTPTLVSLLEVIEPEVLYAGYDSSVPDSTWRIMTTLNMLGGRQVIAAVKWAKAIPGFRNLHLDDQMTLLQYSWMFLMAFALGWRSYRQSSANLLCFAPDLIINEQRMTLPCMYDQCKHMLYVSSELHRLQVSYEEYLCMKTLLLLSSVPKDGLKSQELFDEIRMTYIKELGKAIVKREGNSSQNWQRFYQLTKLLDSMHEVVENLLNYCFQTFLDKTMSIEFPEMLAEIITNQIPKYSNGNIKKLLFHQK
Androgen receptor (Homo sapiens), sequence (P10275 whole entry, looked up): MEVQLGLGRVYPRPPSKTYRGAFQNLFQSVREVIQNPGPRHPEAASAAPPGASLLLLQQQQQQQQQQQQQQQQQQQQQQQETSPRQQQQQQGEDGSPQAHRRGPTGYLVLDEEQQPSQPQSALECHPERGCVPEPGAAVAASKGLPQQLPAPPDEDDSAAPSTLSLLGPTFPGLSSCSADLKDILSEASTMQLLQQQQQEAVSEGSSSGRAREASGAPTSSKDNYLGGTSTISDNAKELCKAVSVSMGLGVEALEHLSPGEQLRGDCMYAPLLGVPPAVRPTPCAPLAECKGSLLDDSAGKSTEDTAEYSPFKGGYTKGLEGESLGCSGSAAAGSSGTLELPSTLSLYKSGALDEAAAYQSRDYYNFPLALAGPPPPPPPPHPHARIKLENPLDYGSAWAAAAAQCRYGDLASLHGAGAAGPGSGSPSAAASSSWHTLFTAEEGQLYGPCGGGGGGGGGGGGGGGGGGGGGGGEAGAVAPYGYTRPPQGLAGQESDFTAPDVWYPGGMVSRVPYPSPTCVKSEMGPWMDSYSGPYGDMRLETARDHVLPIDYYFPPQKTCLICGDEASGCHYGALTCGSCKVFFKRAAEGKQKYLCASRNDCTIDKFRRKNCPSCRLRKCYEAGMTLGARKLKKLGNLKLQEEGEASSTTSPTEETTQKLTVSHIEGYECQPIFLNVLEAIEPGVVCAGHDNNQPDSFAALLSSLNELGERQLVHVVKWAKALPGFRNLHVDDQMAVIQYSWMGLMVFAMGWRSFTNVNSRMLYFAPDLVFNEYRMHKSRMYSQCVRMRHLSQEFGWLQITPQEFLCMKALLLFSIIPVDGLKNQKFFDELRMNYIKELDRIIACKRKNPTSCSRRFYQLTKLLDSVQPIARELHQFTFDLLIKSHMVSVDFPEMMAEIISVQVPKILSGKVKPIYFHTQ

In the case of `CC(C)=CCCC(C)CC(=O)O` (stereo not drawn), the molecule was classed as inactive in test [1], in [2], in [3], in [4], in [5] and in [6]. For the same molecule, the outcome in test [7], in test [8] and in [10] was inactive. Also, the Potency entry in test [9], in test [11], in test [12], in test [13], in [14] and in test [15] was “inactive” in each case.

With `CS(=O)(=O)O`, the molecule was called inactive in [1], in [2], in test [3], in test [4], in test [5] and in [6]. Moreover, the molecule was called inactive in [7], in test [8], in test [17] and in test [18]. The Potency result in test [9], in test [16], in test [11], in test [12], in test [14] and in test [19] was “inactive” in each case. Further, the Potency result in test [15] is “inactive”.

As to `COC(=O)C1=C(C)NC(C)=C(C(=O)OC)C1c1ccccc1[N+](=O)[O-]`, the call in test [1], in test [2], in test [3], in [4], in test [5] and in test [6] was inactive. For the same molecule, the molecule was classed as inactive in test [7], in test [8] and in test [10]. Also, the Potency entry in test [9] and in test [15] was “inactive” throughout. Moreover, the Potency in test [16] was 10.7 µM (active) and 27.6 µM (active); in test [14], “inactive and 49 µM (active)”.

With `O=C(O)CCCl`, the molecule was called inactive in test [1], in test [2], in test [3], in test [4], in test [5] and in test [6]. Moreover, the result in test [7], in test [8] and in [10] was inactive. Also, the Potency entry in [9], in test [16], in [11], in [12] and in test [14] was “inactive” each time.

As to `CC(=O)Nc1ccc(S(N)(=O)=O)cc1`, the molecule was called inactive in [1], in [2], in test [3], in test [4], in [5] and in test [6]. Moreover, the outcome in test [7], in test [8], in test [10], in test [17] and in test [18] was inactive. Besides, the Potency entry in [9], in test [16], in test [11], in test [12], in test [14] and in [19] was “inactive” throughout. For the same molecule, the Potency result in [15] and in test [20] was “inactive” each time.

Take `C[C@](N)(Cc1ccc(O)cc1)C(=O)O`: the result in [1], in test [2], in test [3], in test [4], in [5] and in [6] was inactive. In addition, the result in test [7], in [8] and in [10] was inactive. Moreover, the Potency entry in [9], in test [11], in test [12], in test [13], in test [14] and in test [15] was “inactive” each time.

Turning to `Cc1cccc(C)c1NC(=O)C(C)N` (stereo not drawn), the outcome in test [1], in test [2], in test [3], in test [4], in test [5] and in test [6] was inactive. Besides, the outcome in test [7], in test [8] and in [10] was inactive. Moreover, the Potency result in [9], in test [16], in test [11], in [12], in [14] and in test [15] was “inactive” in each case.

Take `COCCc1ccc(OCC(O)CNC(C)C)cc1` (stereo not drawn): the molecule was classed as inactive in [1], in test [2], in test [3], in test [4], in test [5] and in test [6]. Further, the result in [7], in test [8] and in [10] was inactive. For the same molecule, the Potency entry in [9] is “inactive and 10.7 µM (active)”; in test [11], “inactive and 21.1 µM (active)”. Moreover, the Potency result in test [16], in test [12], in test [14] and in [15] was “inactive” in each case.

Turning to `O=C1CCCN1C1CCCCC1`, the molecule was called inactive in test [1], in [2], in test [3], in [4], in test [5] and in [6]. For the same molecule, the result in [7], in test [8] and in [10] was inactive. Moreover, the Potency result in test [9], in test [11], in test [12], in test [13], in test [14] and in test [15] was “inactive” throughout.
